A selection: hits, their analogues and other compounds. The true share with any hit is near 4.8%.
hgDAF12 agonist: hgDAF-12 agonism, primary luciferase screen. AID 687014. HEK293 GAL4-hgDAF12 UAS-luciferase reporter, agonist luminescence; normalized to butyrate control. activation, % at 6.8 µM. actives 1.8% (n = 370,000);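 active = activation above a cutoff set at the mean of all screened compounds plus 3 SD, cut at about 10% in these data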;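 note: 0% = DMSO wells and 100% = sodium butyrate wells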
ssDAF12 agonist: activators of S. stercoralis DAF-12 nuclear receptor. HEK293 ssDAF-12/GRIP1 lit1-tk-luc reporter, luminescence; % of 3 µM dafachronic acid response. activation, % at 6.8 µM. actives 1% (n = 370,000). AID 652126;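 active = activation above the mean over all tested compounds plus 3 SD, cut at about 0.9% in these data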;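 note: 0% = DMSO-only wells and 100% = 3 µM delta7-dafachronic acid wells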
hcDAF-12 act: activates DAF-12 receptor from parasite H. contortus; HEK293 hcDAF-12 lit1-tk-luc reporter, luminescence; 0% DMSO, 100% Δ7-dafachronic acid; activation, % at 6.8 µM; actives 1.4% (n = 370,000); AID 652067;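 active = activation above the mean of all tested compounds plus 3 SD, cut at about 5.5% in these data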;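 note: 100% = response to 3 µM Δ7-dafachronic acid high control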
DAX1 inh-1: NR0B1 (DAX1) inhibition | P51843 | HEK293 Gal4-DAX1 luciferase reporter, luminescence | inhibition, % at 6.75 µM | actives 0.99% (n = 340,000) | AID 504766;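 active = inhibition above the mean over all tested compounds plus 3 SD, cut at about 4.2% in these data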;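 note: 0% = DAX1-transfected cells with DMSO and 100% = empty-vector control cells with DMSO; inhibition shows as a rise in luminescence from relieved DAX1 repression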
Target sequence (P51843 207-470 limits assumed): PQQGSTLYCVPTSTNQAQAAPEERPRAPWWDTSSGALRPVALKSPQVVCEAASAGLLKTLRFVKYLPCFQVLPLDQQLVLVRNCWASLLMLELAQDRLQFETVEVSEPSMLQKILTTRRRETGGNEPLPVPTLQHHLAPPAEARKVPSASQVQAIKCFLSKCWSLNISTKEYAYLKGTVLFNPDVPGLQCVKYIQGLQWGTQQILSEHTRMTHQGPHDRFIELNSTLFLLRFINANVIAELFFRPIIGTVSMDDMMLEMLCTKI
DAX1 inh-2: inhibitors of DAX1 repression of SF-1 activated StAR promoter; HEK293T StAR-luciferase reporter, SF-1/DAX-1 repression relief; inhibition, % at 6.8 µM; actives 1.1% (n = 370,000); AID 652010;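 active = inhibition above the mean over all tested compounds plus 3 SD, cut at about 3.6% in these data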;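 note: 0% = DAX-1 cells with DMSO and 100% = cells lacking DAX-1 with DMSO; higher inhibition means more luminescence from relief of DAX-1 repression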
SMARCA2 activ: increases SMARCA2 function in MMTV reporter cells. activation, % at 9.1 µM. actives 1% (n = 370,000). MG213 cells, MMTV-luciferase reporter, dexamethasone, overnight. AID 652017; in the data active = activation above about 7.8%;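 note: 0% = vehicle wells and 100% = reference activator wells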
DAX1 conf: confirmation of human DAX1 (NR0B1) inhibitors | HEK293T StAR-promoter luciferase reporter, SF-1/DAX-1 repression | inhibition, % at 6.8 µM | shares compounds with DAX1 inh-2 | actives 87% (n = 2,400) | AID 652134;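 active = inhibition above the average of every tested compound plus 3 SD, cut at about 3.8% in these data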;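 note: 0% = DAX-1 cells with DMSO and 100% = no DAX-1 control cells with DMSO; active compounds raise luminescence by relieving repression of the StAR reporter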
Target sequence (P51843 whole entry, looked up): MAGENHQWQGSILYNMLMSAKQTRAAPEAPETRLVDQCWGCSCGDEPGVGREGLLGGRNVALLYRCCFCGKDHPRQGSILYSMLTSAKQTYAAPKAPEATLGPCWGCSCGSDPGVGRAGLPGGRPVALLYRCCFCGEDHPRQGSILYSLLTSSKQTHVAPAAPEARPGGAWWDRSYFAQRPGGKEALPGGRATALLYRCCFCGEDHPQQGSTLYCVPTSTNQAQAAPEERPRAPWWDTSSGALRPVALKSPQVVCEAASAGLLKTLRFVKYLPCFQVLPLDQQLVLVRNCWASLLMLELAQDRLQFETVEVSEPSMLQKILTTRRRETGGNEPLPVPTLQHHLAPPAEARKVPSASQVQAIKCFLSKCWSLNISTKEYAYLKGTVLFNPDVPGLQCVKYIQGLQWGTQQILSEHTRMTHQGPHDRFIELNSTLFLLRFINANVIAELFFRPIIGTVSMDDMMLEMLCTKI
SF1 AF2mut Luc: counter-screen for DAX1 inhibitors: nonselective inhibitors with SF-1 AF2 mutant. shares compounds with DAX1 inh-2. HEK293 StAR-luciferase, luminescence. inhibition, % at 6.8 µM. actives 78% (n = 2,400);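 active = inhibition above the mean of all tested compounds plus 3 SD, cut at about 3% in these data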;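 note: 0% = DAX-1 transfected cells with DMSO and 100% = cells without DAX-1 with DMSO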
SMARCA2 conf: confirmation of SMARCA2 (BRM) function activators; shares compounds with SMARCA2 activ; MG213 cells, MMTV-luciferase with dexamethasone, luminescence, overnight; MG213 cells expressing E1A, Rb sequestered; DMSO wells 0%, reference activator 100%; activation, % at 9.1 µM; actives 30% (n = 3,500);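 active = activation above its plate's cutoff, the mean activation of tested wells plus 3 SD, cut at about 7.9% in these data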
VP16 Luc act: counter-screen for SMARCA2 activators: GAL4-VP16 luciferase reporter activation. shares compounds with SMARCA2 activ. HEK293 GAL4-VP16 pG5luc reporter, luciferase luminescence; scaled: DMSO wells 0%, SAHA wells 100%. activation, % at 9.1 µM. actives 41% (n = 3,500);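 active = activation above the solvent-only control well mean plus 3 SD, averaged across control plates, cut at about 5.2% in these data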
LXRb hcDAF ctr: LXR-beta agonism as hcDAF-12 counter-screen. activation, % at 6.8 µM. shares compounds with hcDAF-12 act. HEK293 Gal4-LXR tk-luc reporter, luminescence, 24 h; normalized: DMSO 0%, positive control 100%. 3,400 tested, under 10 active. AID 743027;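 active = mean percent activation of the reporter above a cutoff set as the average over tested compounds plus their standard deviation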
hcDAF12 conf: confirmation of H. contortus DAF-12 agonists; shares compounds with hcDAF-12 act; HEK293 hcDAF-12 lit1-tk-luc reporter, luminescence; % of Δ7-dafachronic acid response; activation, % at 6.8 µM; actives 61% (n = 3,400); AID 743032;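 active = mean activation across triplicate tests above the threshold derived from the earlier primary screen, cut at about 5.5% in these data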;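 note: 0% = DMSO only wells and 100% = 3 µM Δ7-dafachronic acid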
hgDAF12 ag: confirmation of H. glycines DAF-12 agonists; shares compounds with hgDAF12 agonist; HEK293 GAL4-hgDAF12 luciferase reporter, agonist mode; percent of butyrate response; activation, % at 6.8 µM; actives 80% (n = 3,300);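 active = mean activation over triplicate wells above the hit cutoff derived from the earlier primary screen, cut at about 11% in these data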;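 note: 0% = DMSO low control and 100% = 2 mM sodium butyrate high control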
LXRb DAF12 ctr: activates human LXR-beta, counter-screen for DAF-12 agonists | shares compounds with hgDAF12 agonist | HEK293 Gal4-LXR luciferase reporter, 24 h | activation, % at 6.8 µM | 3,300 tested, under 10 active | AID 743051;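 active = mean activation of the triplicate above a set limit carried over from the primary screen, none filed active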
Numbers without * were called inactive; nt = not tested or not shown.

SMILES	hgDAF12 agonist	ssDAF12 agonist	hcDAF-12 act	DAX1 inh-1	DAX1 inh-2	SMARCA2 activ	SMARCA2 conf	VP16 Luc act	others
Cc1ccnc(NC(=O)/C=C/c2ccccc2[N+](=O)[O-])c1	21*	1.8*	9.3*	nt	5.0*	6	nt	nt	DAX1 conf=14*;SF1 AF2mut Luc=8.1*;LXRb hcDAF ctr=2;hcDAF12 conf=8.3*;hgDAF12 ag=20*;LXRb DAF12 ctr=1
COc1cccc(-c2cc(C(=O)NC3CCCC3)no2)c1	20*	0	5	2	5.0*	4	nt	nt	DAX1 conf=9.9*;SF1 AF2mut Luc=5.3*;hgDAF12 ag=16*;LXRb DAF12 ctr=1
Cc1csc(NC(=O)c2cc3c(s2)CCCCC3)n1	-2	-1	3	-4	-1	0	nt	nt
CSc1ccc(/C=N/Nc2ccc(Cl)c(C(=O)O)c2)cc1	14*	0	5	1	6.7*	7.9*	nt	nt	DAX1 conf=17*;SF1 AF2mut Luc=5.9*;hgDAF12 ag=29*;LXRb DAF12 ctr=1
C[C@H](CO)N1C[C@H](C)[C@@H](CN(C)C(=O)c2ccncc2)OCc2cn(nn2)CCCC1=O	3	0	-1	nt	0	3	nt	nt
O=C(/C=C\Nc1ccccc1Br)c1ccc2c(c1)OCO2	17*	1	9.4*	-5	5.3*	-2	nt	nt	DAX1 conf=9.6*;SF1 AF2mut Luc=2;LXRb hcDAF ctr=2;hcDAF12 conf=17*;hgDAF12 ag=16*;LXRb DAF12 ctr=1
CC(C)[C@H](NC(=O)C1CC1)C(=O)N1CCC[C@H]1C(=O)NCCc1ccccc1Cl	1	-1	-1	nt	1	1	nt	nt
O=C(NCc1ccccc1)C1CCN(c2nc(-c3ccc(Br)cc3)cs2)CC1	4	-2	-3	nt	nt	nt	nt	nt
CC(=O)c1cccc(Nc2nc(-c3ccccc3)cs2)c1	21*	1.0*	9.8*	1	9.7*	5	nt	nt	DAX1 conf=11*;SF1 AF2mut Luc=7.0*;LXRb hcDAF ctr=2;hcDAF12 conf=5;hgDAF12 ag=19*;LXRb DAF12 ctr=1
O=C(N/N=C/C(Br)=C\c1ccccc1)c1n[nH]c2c1CCC2	1	1.9*	5	-1	4.7*	8.4*	11*	21*	DAX1 conf=21*;SF1 AF2mut Luc=-4
COC(=O)[C@]1(C#N)CC(=O)N(C)[C@@H]1c1ccccc1	5	-1	2	nt	1	-5	nt	nt
CC(=O)c1cccc(N/C=C\C(=O)c2ccc(C)cc2)c1	20*	1	9.6*	0	6.0*	10*	9.6*	9.8*	DAX1 conf=19*;SF1 AF2mut Luc=8.5*;LXRb hcDAF ctr=2;hcDAF12 conf=9.7*;hgDAF12 ag=25*;LXRb DAF12 ctr=1
c1cc(-c2cccs2)nc(-c2cccs2)c1	-3	0	-2	2	0	0	nt	nt
C=CCOc1ccc(/C=N/Nc2ccccn2)cc1OC	14*	-1	1	2	5.3*	9.0*	9.2*	11*	DAX1 conf=4.7*;SF1 AF2mut Luc=3;hgDAF12 ag=11*;LXRb DAF12 ctr=0
Cc1ccc(NC(=S)NNC(=O)c2cnccn2)cc1	-1	-1	-2	nt	-1	-4	nt	nt
Cc1ccc(-c2nc3c4ccccc4ccn3c2Cc2ccccc2)cc1	2	0	4	0	0	-6	nt	nt
Clc1ccccc1CSc1cnnc2ccccc12	6	-1	2	1	5.3*	9.0*	1	5	DAX1 conf=3;SF1 AF2mut Luc=1
c1ccc(Cn2ccc3ccc(-c4ccc5ccn(Cc6ccc(-c7ccccc7)cc6)c5c4)cc32)cc1	2	-1	2	nt	-1	-2	nt	nt
N#Cc1ccccc1OCC(=O)Nc1ccc2c(c1)OCO2	20*	0	2	4	5.9*	9.0*	18*	7.6*	DAX1 conf=6.5*;SF1 AF2mut Luc=4.0*;hgDAF12 ag=13*;LXRb DAF12 ctr=0
Cc1ccc(S(=O)(=O)NC(C(=O)OCC(=O)NC2CCS(=O)(=O)C2)C(C)C)cc1 (configuration not stated)	-1	-1	0	-1	1	-1	nt	nt
Cc1ccc2nc(-c3ccc(F)cc3)c(CC3CCCCC3)n2c1	14*	1.5*	9.7*	nt	6.6*	4	nt	nt	DAX1 conf=3;SF1 AF2mut Luc=5.0*;LXRb hcDAF ctr=0;hcDAF12 conf=5;hgDAF12 ag=10;LXRb DAF12 ctr=0
CN1/C(=C\C(=O)c2cccnc2)Sc2ccccc21	18*	-1	2	1	3	13*	6	9.1*	hgDAF12 ag=11*;LXRb DAF12 ctr=1
Cc1cc(C)n2c(NC3CCCC3)c(-c3cc4ccccc4o3)nc2n1	17*	1.2*	4	nt	5.3*	8.6*	8.0*	6.7*	DAX1 conf=4.2*;SF1 AF2mut Luc=2;hgDAF12 ag=8;LXRb DAF12 ctr=0
CCOc1ccc(/C=N/Nc2ccccn2)cc1OC	16*	0	2	2	6.7*	2	nt	nt	DAX1 conf=8.3*;SF1 AF2mut Luc=4.4*;hgDAF12 ag=13*;LXRb DAF12 ctr=0
COc1cc(NC(=O)NC2CCCCN(Cc3ccc(Cl)cc3)C2=O)cc(OC)c1 (configuration not stated)	-3	-1	-3	nt	-1	-4	nt	nt
O=C(Nc1ccc(N2CCCC2)cc1)c1ccc(Br)o1	16*	1	9.2*	1	6.0*	7	nt	nt	DAX1 conf=12*;SF1 AF2mut Luc=6.0*;LXRb hcDAF ctr=2;hcDAF12 conf=7.9*;hgDAF12 ag=17*;LXRb DAF12 ctr=1
O=C(Nc1ccc(N2CCCCC2)cc1)c1ccc(F)cc1	13*	1	8.3*	0	4.6*	5	nt	nt	DAX1 conf=12*;SF1 AF2mut Luc=6.0*;LXRb hcDAF ctr=1;hcDAF12 conf=2;hgDAF12 ag=20*;LXRb DAF12 ctr=1
COc1cccc(NC(=O)Nc2c(-c3ccc(C(F)(F)F)cc3)nc3ncccn23)c1	6	-1	-1	nt	1	3	nt	nt
CN1CCCC1CCNc1ccc2oc3ccccc3c(=O)c2c1 (configuration not stated)	8	0	3	nt	2	4	nt	nt

Screens from PubChem.
